# NSD2 inh – NSD2 histone methyltransferase inhibitors, primary screen, biochemical, AlphaScreen, single concentration, set 2; inhibition, % at 12.5 µM; 310,000 compounds, 0.54% hits; NSD2 peptide methylation, 120 min; AID 743445, 2014; in the data active = inhibition above about 50%
# Target sequence (O96028 whole entry, looked up): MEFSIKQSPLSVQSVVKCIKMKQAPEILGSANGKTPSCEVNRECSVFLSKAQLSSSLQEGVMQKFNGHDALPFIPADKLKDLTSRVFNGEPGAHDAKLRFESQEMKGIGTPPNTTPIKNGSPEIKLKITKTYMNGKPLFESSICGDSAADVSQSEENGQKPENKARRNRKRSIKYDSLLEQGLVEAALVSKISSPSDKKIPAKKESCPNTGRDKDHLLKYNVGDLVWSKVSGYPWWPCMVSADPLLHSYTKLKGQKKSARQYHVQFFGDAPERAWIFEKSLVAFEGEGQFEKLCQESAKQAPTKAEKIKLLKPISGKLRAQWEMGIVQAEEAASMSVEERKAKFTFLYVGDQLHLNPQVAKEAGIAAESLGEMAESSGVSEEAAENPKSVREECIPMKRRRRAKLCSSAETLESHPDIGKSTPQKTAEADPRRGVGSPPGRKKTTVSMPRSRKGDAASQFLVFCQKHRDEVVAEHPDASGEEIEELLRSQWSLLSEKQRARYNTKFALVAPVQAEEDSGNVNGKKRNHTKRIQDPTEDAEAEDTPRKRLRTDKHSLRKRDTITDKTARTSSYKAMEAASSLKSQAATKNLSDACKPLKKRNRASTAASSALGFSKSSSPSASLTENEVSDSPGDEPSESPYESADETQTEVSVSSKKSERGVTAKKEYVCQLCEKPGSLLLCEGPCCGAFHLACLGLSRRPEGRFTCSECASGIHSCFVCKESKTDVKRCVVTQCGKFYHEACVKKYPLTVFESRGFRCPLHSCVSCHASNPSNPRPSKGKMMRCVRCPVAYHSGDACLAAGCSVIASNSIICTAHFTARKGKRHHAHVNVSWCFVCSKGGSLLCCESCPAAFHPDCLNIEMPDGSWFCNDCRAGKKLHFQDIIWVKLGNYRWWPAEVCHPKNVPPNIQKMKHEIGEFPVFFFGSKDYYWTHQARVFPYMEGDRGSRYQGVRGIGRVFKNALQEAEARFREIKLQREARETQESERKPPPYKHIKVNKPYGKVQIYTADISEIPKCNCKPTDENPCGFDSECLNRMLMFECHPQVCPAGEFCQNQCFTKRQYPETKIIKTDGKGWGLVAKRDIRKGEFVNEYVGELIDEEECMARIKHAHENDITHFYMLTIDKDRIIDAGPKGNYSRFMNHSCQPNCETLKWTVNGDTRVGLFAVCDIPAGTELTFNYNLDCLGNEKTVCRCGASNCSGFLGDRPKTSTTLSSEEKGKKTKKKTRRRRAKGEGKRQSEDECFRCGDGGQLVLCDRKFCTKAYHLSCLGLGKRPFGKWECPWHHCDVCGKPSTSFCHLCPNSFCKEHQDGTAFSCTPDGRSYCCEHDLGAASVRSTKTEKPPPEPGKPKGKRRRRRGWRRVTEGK
# Wnt act – Wnt/beta-catenin pathway activators, primary screen, cell-based, plate reader, single point. Wnt/beta-catenin reporter cell assay, activator. activation, % at 9.35 µM. 300,000 compounds, 1.2% hits. AID 743398, 2014; in the data active = activation above about 30%, passing the limit was not always enough; inconclusive = no clear call, values can overlap the other calls;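 note: 0% = neutral control wells and 100% = positive control wells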
# Glyco luc inh – increase of ERlucT glycosylation luciferase signal, primary screen, N-linked glycosylation inhibitor project, D54 ERlucT cells, luminescence, set 2. reporter increase, % at 12.5 µM. 360,000 compounds, 0.23% hits. D54 ERlucT glycosylation luciferase reporter, 24 h; percent of 100 nM tunicamycin response;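 active = mean luciferase reporter signal, scaled so untreated is 0 and the glycosylation-blocking control 100, at or above a set limit in every replicate; inconclusive = mean reaches the limit but not every replicate does; inactive = mean below the limit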;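 note: luciferase carries N-glycosylation sites so blocking glycosylation raises the light; 0% = median of neutral control wells and 100% = median of 100 nM tunicamycin wells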
# PfHsp90 yeast 2 – growth inhibition of PfHsp90-expressing yeast, primary screen, antimalarial PfHsp90 inhibitor project, S. cerevisiae, BacTiter-Glo luminescence, single point, set 2. 310,000 compounds, 0.32% hits. inhibition, % at 9.4 µM. BacTiter-Glo ATP, 48 h; yeast lacking PDR1 and PDR3 efflux regulators;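 active = every replicate shows inhibition above about 80%, whatever the replicate mean, limit read from the data; inconclusive = mean inhibition reaches the set limit but some replicate falls short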;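 note: 0% = DMSO neutral controls and 100% = 20 µM radicicol positive controls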
# TRPM1 prom inh – inhibitors of MITF-dependent TRPM1 promoter reporter, primary screen, cell-based, SK-MEL-5, single point, luciferase. SK-MEL-5 TRPM1 promoter luciferase, 24 h. inhibition, % at 12.5 µM. 330,000 compounds, 0.83% hits;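 active = mean inhibition across replicates of 60% or more, whatever share of single replicates reaches that level; inconclusive = some that reach 60%, reason not given; inactive = mean inhibition across replicates below 60%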
# MITF TRPM1 HTS – activators of MITF-driven TRPM1 promoter reporter, primary screen, cell-based, SK-MEL-5, luciferase, single point | SK-MEL-5 TRPM1-promoter luciferase, 24 h; % of positive control, neutral wells = 0 | activation, % at 12.5 µM | 300,000 compounds, 0.75% hits | AID 588334, 2011;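 active = mean activation of at least 80% with every replicate also reaching 80%; inconclusive = mean reaches 80% but some replicate falls short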;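 note: 0% = neutral control wells and 100% = parthenolide positive control wells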
# AlphaScreen art – AlphaScreen signal interference with preloaded methylated product, dose response, artefact control for NSD2 inhibitor project, biochemical, cherry-picked samples; shares compounds with NSD2 inh; AlphaScreen artifact counterscreen, preloaded methylated H4 peptide; AC35, µM (series often up to 10 µM), for inactives: top-dose activity change, negative = signal loss; 1,500 compounds, 9.4% hits; call rule not given here
# Active calls of the source: *; ? = inconclusive; . = no result shown. Hits are enriched below; roughly 2.9% of the tested compounds scored in any of these assays.
SMILES,NSD2 inh,Wnt act,Glyco luc inh,PfHsp90 yeast 2,TRPM1 prom inh,MITF TRPM1 HTS,AlphaScreen art
Cc1cc(=O)cc(C)n1-c1ccc(O)cc1,71*,-3,0,-3,5,-4,-2%
O=C(CSc1nc2ccccc2nc1N1CCCCC1)N1CCN(S(=O)(=O)c2ccccc2)CC1,-6,.,.,.,.,.,.
COC(=O)C1=C(C)N(Cc2cccc(C(F)(F)F)c2)C(=NCc2ccc(OC)cc2)NC1c1ccccc1C(F)(F)F (stereo unspecified),-1,-27,.,.,.,.,.
Cc1cccc(C(=O)NCc2nnc(SCC(=O)Nc3nnc(C)s3)n2C)c1,90*,0,1,-19,-5,8,-2%
COc1ccc(CNC(=O)CCCN2C(=O)NC3(CCCC3)C2=O)cc1,58*,4,3,.,0,1,-5%
Cc1ccc(NC(=O)CN(C)C(=O)Cc2ccc(Cl)c(Cl)c2)cc1,6,-1,2,-9,-9,8,.
Cc1ccc(NC(=O)COC(=O)C2CCC2)cc1S(=O)(=O)N1CCCCC1,-1,-1,3,3,-2,1,.
Cc1cc([N+](=O)[O-])cc2c1NC(=O)C2(O)N1CCOCC1 (stereo unspecified),59*,1,-1,19,7,-9,2%
Nc1ccc2c(c1)OCCOCCOCCOCCOCCO2,64*,-1,1,7,-7,2,0%
C(=C\c1ccccc1)/CN1CCN(C(CCc2ccccc2)c2nnnn2C2CCCC2)CC1 (stereo unspecified),.,-3,-1,.,.,.,.
Cc1ccccc1CN1CCN(C(=O)c2ccco2)CC1,56*,20,-5,-11,-18,23,-5%
NC(=O)C1Cc2ccccc2CN1S(=O)(=O)c1ccc(Cl)s1 (stereo unspecified),89*,-1,0,11,2,-1,-3%
Fc1ccccc1-c1n[nH]c(=S)n1N=Cc1ccc(-c2ccccc2)cc1,-2,.,.,.,.,.,.
CN(C1=C(NC(=O)c2ccccc2)C(=O)c2ccccc2C1=O)C1CCS(=O)(=O)C1 (stereo unspecified),109*,.,3,-17,103*,-102,-3%
CSC(=Cc1ccc(C(=O)c2ccc(C)cc2)n1C)S(C)=O (stereo unspecified),4,0,.,.,.,.,.
CC(=O)Nc1ccc(NC(=O)COc2ccc(Br)cc2C)cc1,-1,1,2,-6,-1,-2,.
CCN(CC)CCCN(Cc1cc2cc(OC)ccc2[nH]c1=O)C(=O)Nc1ccc(F)cc1,86*,.,-2,3,-9,8,-8%
O=C(NNc1cc(N2CCOCC2)nc(N2CCOCC2)n1)c1ccc([N+](=O)[O-])cc1,129*,1,4,-40,4,-2,-4%
COC(=O)[C@]1(CC(C)C)NC=C(C(=O)c2ccccc2)[C@@H]1c1cccs1,.,-2,.,.,.,.,.
CC(=O)NC(c1ccccc1)c1nc(-c2ccc(C)c(C)c2)cs1 (stereo unspecified),8,-1,1,.,.,.,.
Cc1cccc(Nc2nc(NCc3ccco3)nc(N)c2[N+](=O)[O-])c1,96*,2,-2,-27,-4,4,-5%
Cc1cc(Cl)ccc1N=c1ssnc1Cl,-1,.,0,?,5,-5,.
CC(Nc1nc(-c2ccncc2)nc2ccccc12)c1ccccc1 (stereo unspecified),-5,-2,9,14,-8,9,.
COC(=O)c1sc(S(=O)(=O)Nc2ccc(C)c(C)c2)c(C(=O)OC)c1C,50*,-1,-5,-14,16,-16,0%
CCC(=O)NC(c1cc(Cl)c2cccnc2c1O)C(C)C (stereo unspecified),.,6,-12,-1,38,-33,.
SMILES,NSD2 inh,Wnt act,Glyco luc inh,PfHsp90 yeast 2,TRPM1 prom inh,MITF TRPM1 HTS,AlphaScreen art
COc1ccccc1OCC(=O)Nc1ccccc1C(=O)N1CCCC1,80*,0,0,-4,-7,5,-3%
C/C(CC(=O)Nc1ccccn1)=N\NC(=O)C(=O)Nc1cccc(Cl)c1C,60*,.,1,-4,-11,13,-2%
Nc1nc(=S)c2ncn(C3OC(CO)C(O)C3O)c2[nH]1 (stereo unspecified),52*,0,66*,3,10,-7,-9%
Cc1ccc2c(c1)=N/C(=N\c1[nH]c(O)c3ccccc13)N=2,1,5,0,.,.,.,.
c1ccc(-c2ccc(CNc3nc(-c4ccccn4)nnc3-c3ccccc3)cc2)cc1,0,.,.,.,.,.,.
C[C@H](O)[C@@H]1CN2CCc3c([nH]c4ccccc34)[C@@H]2C[C@@H]1N(C)CC1CCCCC1,.,0,.,.,.,.,.
Cc1ccc(NC(=O)COC(=O)CCC(=O)c2cccs2)c(Br)c1,-2,1,1,-1,-8,8,.
CCN1CCSc2ccc(C(=O)Nc3ccc(NC(C)=O)cc3)cc21,2,-22,-3,.,-6,6,.
COc1cnc(-c2ccccn2)nc1Oc1cccc(C(F)(F)F)c1,55*,-2,2,0,16,-15,-9%
O=C(O)c1ccc2cccnc2c1O,61*,0,0,36,5,0,-5%
CCc1nc2ccc(C(=O)N3CCN(S(=O)(=O)CC)CC3)cn2c1N(CC)CCN(C)C,1,0,1,.,.,.,.
CCc1cc(C(=O)Nc2cc(S(=O)(=O)N3CCOCC3)ccc2N2CCN(CC)CC2)sc1C,6,0,-2,12,2,-1,.
Cc1ccc(C)c(S(=O)(=O)N2CCCOC2CNC(=O)C(=O)NCc2cccnc2)c1 (stereo unspecified),58*,1,2,5,7,-7,2%
COc1ccccc1NC(=O)c1ccc(-n2cccn2)nc1,118*,.,1,6,-10,10,2%
COc1c(F)c(F)c(C(=O)Nc2cccc(Cl)c2N2CCOCC2)c(F)c1F,56*,-3,-3,-79,9,-4,0%
CCCCOc1ccc(-c2ncc(N)cn2)cc1,60*,25,0,-10,-43,.,-2%
O=C(c1cc(-c2ccccc2)nc2ccccc12)N1N=C(C(F)F)CC1(O)C(F)F (stereo unspecified),1,-2,1,6,-15,16,.
CC(C)NCC#CCOc1ccc(Cl)cc1,53*,-1,1,-10,-1,4,-3%
